Compound activity: PubChem, National Center for Advancing Translational Sciences (NCATS)
JMJD2A Tudor inh – inhibitors of human JMJD2A Tudor domain; O75164; AlphaScreen JMJD2A-Tudor / H3K4me3 peptide binding; Potency, µM (series often up to 114 µM), inactives show at the top dose activity change, negative = inhibition, usual class: inhibitors; 4.4% of 390,000 active; further: on the % scale 0 is the no-effect control and ±100 the full control effect; nearly all actives have a fitted effect of over 50% in size
BAZ2B inh – inhibitors of human BAZ2B bromodomain; Q9UIF8; AlphaScreen BAZ2B-H3K14Ac peptide displacement; Potency, µM (highest dose often 114 µM), inactives show top-dose activity change, negative = inhibition, usual class: inhibitors; 4.4% of 360,000 active; AID 504333; further: on the % scale 0 is the no-effect control and ±100 the full control effect; nearly all actives have a fitted effect of over 60% in size
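Protein-peptide AlphaScreen: BAZ2B 50 nM, b-H3K14Ac 50 nM, 1x PBS pH 7.4 + 0.01% Tween-20. Preincubation 30 min RT; cpd 30 min RT (top 110 uM); beads 20 min RT, light-protected.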
G9a inh – blocks human histone lysine methyltransferase G9a; AID 504332; Potency, µM (highest dose often 102 µM), for the others: at the highest dose activity, negative = inhibition, most hits filed as inhibitors; 8.8% of 350,000 active; G9a H3K9 monomethylation, AlphaScreen, 2 h; Q96KQ7; further: on the % scale 0 is the no-effect control and ±100 the full control effect; nearly all actives have a fitted effect of over 75% in size
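Step 1: enzyme (final 20 nM) with compound, 15 min RT. Step 2: substrate peptide 500 nM and SAM 20 uM, 2 h RT. Step 3: anti-H3K9me1 antibody and AlphaScreen beads, 10 min, then plate read.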
L3MBTL1 inh – blocks human L3MBTL1. Q9Y468. AlphaScreen L3MBTL1–H3K9me1 peptide binding. Potency, µM (top dose mostly 57.1 µM), without a hit: at the highest dose activity, negative = inhibition, most hits filed as inhibitors. 0.66% of 230,000 active; further: on the % scale 0 is the no-effect control and ±100 the full control effect; nearly all actives have a fitted effect of over 60% in size
Target sequence (Q9Y468 whole entry, looked up): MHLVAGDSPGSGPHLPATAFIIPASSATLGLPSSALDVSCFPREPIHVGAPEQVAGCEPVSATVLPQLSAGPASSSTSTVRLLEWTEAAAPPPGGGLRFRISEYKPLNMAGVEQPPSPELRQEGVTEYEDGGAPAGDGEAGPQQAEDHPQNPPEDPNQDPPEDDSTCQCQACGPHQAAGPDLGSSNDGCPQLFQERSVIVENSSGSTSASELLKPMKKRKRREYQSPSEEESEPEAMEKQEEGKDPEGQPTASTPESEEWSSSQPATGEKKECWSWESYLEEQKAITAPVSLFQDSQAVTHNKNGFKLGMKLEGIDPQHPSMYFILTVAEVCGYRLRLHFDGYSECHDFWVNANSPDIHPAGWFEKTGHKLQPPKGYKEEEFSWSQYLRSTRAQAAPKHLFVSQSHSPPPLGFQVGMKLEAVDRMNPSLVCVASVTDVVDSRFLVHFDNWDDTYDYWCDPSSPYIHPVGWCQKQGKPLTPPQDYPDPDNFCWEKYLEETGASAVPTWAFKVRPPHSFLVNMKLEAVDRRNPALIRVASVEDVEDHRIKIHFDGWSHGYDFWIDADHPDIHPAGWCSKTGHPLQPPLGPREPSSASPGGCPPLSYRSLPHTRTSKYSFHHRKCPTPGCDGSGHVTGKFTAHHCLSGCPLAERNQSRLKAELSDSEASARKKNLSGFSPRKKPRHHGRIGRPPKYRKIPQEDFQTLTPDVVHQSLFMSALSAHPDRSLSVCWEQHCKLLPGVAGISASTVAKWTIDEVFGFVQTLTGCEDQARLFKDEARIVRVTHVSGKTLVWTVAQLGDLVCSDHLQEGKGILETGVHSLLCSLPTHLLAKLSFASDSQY
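L3MBTL1 50 nM + b-AHA-H3(1-15)K9me1 75 nM, 30 min RT; compound added, 30 min RT; streptavidin donor/Ni-chelate acceptor beads 10 ug/mL each final, 30 min RT dark; AlphaScreen read.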
Sfp inh – blocks B. subtilis Sfp PPTase activity. Q9F4F7. Potency, µM, inactives show largest response in the series, negative = inhibition, hits mostly inhibitors. Biochemical Sfp PPTase activity, qHTS. 3.5% of 310,000 active;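 further: the enzyme is Sfp with the accession as filed and its product quenches rhodamine fluorescence; 0% = enzyme reaction without inhibitor and -100% = no enzyme wells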
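Fluorescence-quenching assay with 15 nM Sfp, 5 uM rhodamine-CoA and 12.5 uM BHQ-2-labelled ybbR peptide in pH 7.6 Hepes/MgCl2 buffer. Enzyme was pre-incubated with compound for 15 min at room temperature. Rate was taken from the 30-min fluorescence change (525/598 nm).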
HP1b binding inh – inhibitors of HP1-beta chromodomain binding to methylated histone tails. P83916. AlphaScreen HP1-beta / biotin-H3K9me3 peptide binding. Potency, µM (doses to about 114 µM), inactives show at the highest dose activity change, negative = inhibition, usual class: inhibitors. 0.56% of 390,000 active; further: nearly all actives have a fitted effect of over 70% in size
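HP1-beta protein (50 nM final) preincubated 30 min at room temperature with biotinylated H3(1-18)K9me3 peptide (50 nM) in PBS pH 7.4, 0.01% Tween-20, then compound added for 30 min. AlphaScreen streptavidin donor/nickel chelate acceptor beads (10 ug/mL final), 30 min dark, luminescence read.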
The depositor's hits bear a star; [ ] = dose if it differs, or a comment. Hits are enriched below; roughly 12% of the tested compounds scored in any of these assays. The call rests on the fitted dose curve; in most records, active means well fitted curve in the direction sought with a large enough effect; inconclusive means small, poorly fitted or top-dose-only effect, or another doubt; inactive means no such curve, though single readings can be large; an effect the other way counts as inactive or inconclusive. Potency means the concentration at half of the fitted maximal effect.

What do the screens show for `CCN(C(=O)COC(=O)c1cc(-c2ccc(C)o2)nc2ccccc12)C1CCS(=O)(=O)C1` (centres undefined)?
JMJD2A Tudor inh: 89.1µM*; BAZ2B inh: -1.7%; G9a inh: 2µM*; L3MBTL1 inh: 20.1%; Sfp inh: 20µM*; HP1b binding inh: 5.3%

How did COc1ccc(S(=O)(=O)Nc2ccncc2)c(C)c1C do in these assays?
JMJD2A Tudor inh: 11.0%; BAZ2B inh: -6.5%; G9a inh: 9.4%; L3MBTL1 inh: 0.0%; Sfp inh: 89.1µM*; HP1b binding inh: 38.4%

Results for C#CCOCCOCCOCCNc1nc(N2CCN(C(=O)C(Cc3ccc(O)cc3)n3cc(C(N)CC(C)C)nn3)CC2)nc(N2CCN(C(=O)C(Cc3cc4ccccc4[nH]3)n3cc(C(N)C(C)CC)nn3)CC2)n1 (centres undefined) ?
BAZ2B inh: 50.1µM*; G9a inh: inconclusive; L3MBTL1 inh: -15.3%; Sfp inh: -3.4%

Results for C/C(=N\NC(N)=S)C1C2C3CC4C5CC(C42)C1C53 (centres undefined) ?
JMJD2A Tudor inh: -9.8%; BAZ2B inh: -38.1%; G9a inh: 39.8µM*; Sfp inh: 9.0%; HP1b binding inh: 26.3%

How did COc1cc(C)ccc1OCCOCCOc1ccc(C)cc1[N+](=O)[O-] do in these assays?
JMJD2A Tudor inh: -12.6%; BAZ2B inh: -10.5%; G9a inh: 11.4%[59 µM]; L3MBTL1 inh: 6.4%; Sfp inh: -2.6%; HP1b binding inh: 22.3%

Results for O=C(c1ccco1)n1nc(-c2ccco2)nc1SCc1ccccc1 ?
JMJD2A Tudor inh: -14.8%; BAZ2B inh: 5.4%; G9a inh: 13.9%; Sfp inh: 5.5%; HP1b binding inh: 29.8%

Results for Cc1cccc(-n2c(C)nc3cc(C(=O)NC4CCCCCC4)ccc32)c1 ?
JMJD2A Tudor inh: -35.5%; BAZ2B inh: -32.4%; G9a inh: -21.0%[59 µM]; HP1b binding inh: -1.5%

Results for COc1cc(/C=C/C(=O)OCC(=O)NCc2ccco2)ccc1OC(F)F ?
JMJD2A Tudor inh: -16.8%; BAZ2B inh: -27.0%; G9a inh: 39.8µM*; Sfp inh: -14.4%; HP1b binding inh: 2.8%

Results for CN1CCN(C(c2ccc(Cl)cc2)c2cc(Cl)c3cccnc3c2O)CC1 (centres undefined) ?
JMJD2A Tudor inh: 39.8µM*; BAZ2B inh: 31.6µM*; G9a inh: 2.51µM*; Sfp inh: 79.4µM*; HP1b binding inh: inconclusive

Results for COc1cccc2[nH]c3c(N4CCCCC4)ncnc3c12 ?
JMJD2A Tudor inh: -3.2%; G9a inh: inconclusive; L3MBTL1 inh: 29.8%; Sfp inh: -12.1%; HP1b binding inh: inconclusive

How did Nc1nc(-c2ccccc2)cn1/N=C/c1ccccc1 do in these assays?
JMJD2A Tudor inh: -34.5%; BAZ2B inh: -24.3%; G9a inh: 50.1µM*; L3MBTL1 inh: -2.6%; Sfp inh: 9.7%; HP1b binding inh: inconclusive

What do the screens show for `O=C(CSc1nc2ccccc2nc1Cc1ccccc1)Nc1ccc2c(c1)OCO2`?
JMJD2A Tudor inh: -12.3%; BAZ2B inh: 4.4%; G9a inh: 0.9%[59 µM]; HP1b binding inh: 17.2%[57 µM]

Results for CCc1ccc(CN(Cc2cn[nH]c2-c2ccc(OC)cc2)C(=O)Nc2cc(Cl)ccc2OC)cc1 ?
JMJD2A Tudor inh: 3.3%; BAZ2B inh: -1.3%; G9a inh: -11.6%[59 µM]; HP1b binding inh: 50.9%

What do the screens show for `COC(=O)CC1c2ccccc2C=C(C2CC2)N1C(=O)OC` (centres undefined)?
Sfp inh: -3.6%

Results for CC(=O)Nc1ccc(NC(=O)CCc2nc3cccnc3n2Cc2cccs2)cc1 ?
JMJD2A Tudor inh: -19.2%; BAZ2B inh: 0.7%; G9a inh: 1.0%[59 µM]; HP1b binding inh: 24.0%

Results for COc1ccc(COc2cccc3ccc(C)nc23)cc1F ?
JMJD2A Tudor inh: -0.4%; BAZ2B inh: 14.6%; G9a inh: 28.5%; Sfp inh: -1.7%; HP1b binding inh: 28.8%

Results for COC(=O)CCN1CCN(S(=O)(=O)c2ccccc2Br)CC1 ?
JMJD2A Tudor inh: 0.794µM*; BAZ2B inh: 20µM*; G9a inh: 3.55µM*; L3MBTL1 inh: 5.1%; Sfp inh: inconclusive; HP1b binding inh: inconclusive

Results for Oc1cncc(-c2cccnc2)c1 ?
JMJD2A Tudor inh: -17.9%; BAZ2B inh: 5.3%; G9a inh: -6.8%[0.501 µM]; L3MBTL1 inh: 1.3%; HP1b binding inh: 19.0%

What do the screens show for `CC(=O)c1sc2nsc(SCCN3CCCC3)c2c1N`?
JMJD2A Tudor inh: 89.1µM*; BAZ2B inh: inconclusive; G9a inh: -75.5%[59 µM]; L3MBTL1 inh: inconclusive; Sfp inh: 39.8µM*; HP1b binding inh: inconclusive

Results for CCc1ccc(NC(=O)c2ccc(F)c(S(=O)(=O)N3CCN(c4ccc(OC)cc4)CC3)c2)cc1 ?
JMJD2A Tudor inh: -7.0%; BAZ2B inh: -0.8%; G9a inh: 0.4%[59 µM]; HP1b binding inh: 19.4%

How did COc1ccccc1NC(=O)CN1CCN(CC(=O)Nc2ccc3c(c2)OCCO3)CC1 do in these assays?
JMJD2A Tudor inh: -21.3%; BAZ2B inh: 2.3%; G9a inh: inconclusive; Sfp inh: 5.0%; HP1b binding inh: 34.5%

What do the screens show for `Oc1c(Cl)cc(Cl)c(Cl)c1CN1CCOCC1`?
JMJD2A Tudor inh: -3.4%; HP1b binding inh: -1.0%

How did CCNc1nc(NC(C)C)nc(N(C)C#N)n1 do in these assays?
JMJD2A Tudor inh: -11.8%[11.4 µM]; BAZ2B inh: -2.4%; L3MBTL1 inh: 6.3%; Sfp inh: -5.0%; HP1b binding inh: 28.6%

Results for CC(C)CCNC(=O)c1ccc2c(c1)N(Cc1ccccc1F)C(=O)c1ccccc1S2=O (centres undefined) ?
JMJD2A Tudor inh: -11.4%; BAZ2B inh: -15.4%; G9a inh: -22.7%[59 µM]; HP1b binding inh: 30.4%

Results for CCC(C)C1/C=C\CCCC(=O)N1Cc1ccc(C)cc1 (centres undefined) ?
G9a inh: 7.0%; Sfp inh: -14.1%

Results for Cc1ccc(CNC(=O)c2nccnc2C(=O)O)cc1 ?
JMJD2A Tudor inh: inconclusive; BAZ2B inh: -11.4%; G9a inh: 50.1µM*; Sfp inh: -2.4%; HP1b binding inh: 3.8%

What do the screens show for `O=C(NCc1ccc(Cl)cc1)c1ccc2c(c1)NC(=O)C(CS(=O)(=O)Cc1ccc(F)cc1Cl)N2` (centres undefined)?
JMJD2A Tudor inh: inconclusive; BAZ2B inh: 10.0%[57.1 µM]; G9a inh: 15.8µM*; HP1b binding inh: 17.9%

Results for CCOC(=O)c1ccc(CN(Cc2ccc(C)cc2)S(=O)(=O)c2ccc(F)c(C(=O)Nc3ccc(C)c(F)c3)c2)cc1 ?
JMJD2A Tudor inh: -12.5%; BAZ2B inh: 5.1%; G9a inh: 7.3%[59 µM]; HP1b binding inh: 33.2%

What do the screens show for `CC(C)c1ccc(S(=O)(=O)Nc2ccc(O)c(Sc3ncn[nH]3)c2)cc1`?
JMJD2A Tudor inh: -6.9%; BAZ2B inh: -23.4%; G9a inh: inconclusive; Sfp inh: -0.8%; HP1b binding inh: 32.5%

How did CC(C)(C)c1ccc(NNC(=O)C2CCC2)cc1 do in these assays?
JMJD2A Tudor inh: -5.5%; BAZ2B inh: -2.2%; G9a inh: 14.1µM*; L3MBTL1 inh: 0.6%; Sfp inh: 6.2%; HP1b binding inh: 43.5%
